Experimental data taken from PubChem BioAssay (NCI).
This is part of a sample that, as a whole, favours compounds with a hit. Of some 83,000 tested, about 20% had one in any assay.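 Activity criterion: percent growth below 10, measured after cells in 96-well plates were exposed to a single compound concentration for 48 hours.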 Active and inactive are the calls of the source.

Assays:
Experiment in all cases: NCI-60 one-dose screen, 48 h (100 = growth as untreated, 0 = no growth, -100 = all killed)
Details in all cases: 10 µM unless noted
[1] = tested on: HCT-15 colon
[2] = tested on: HT29 colon
[3] = tested on: SNB-75 CNS
[4] = tested on: SNB-19 CNS
[5] = tested on: U251 CNS
[6] = tested on: PC-3 prostate
[7] = tested on: SK-MEL-5 melanoma
[8] = tested on: UACC-62 melanoma
[9] = tested on: LOX IMVI melanoma
[10] = tested on: SK-MEL-28 melanoma

Compound | growth [1] | growth [2] | growth [3] | growth [4] | growth [5] | growth [6] | growth [7] | growth [8] | growth [9] | growth [10]
CNCCCNc1nc2ccccc2c2c(=O)c3cc(Cl)ccc3sc12 | -19.5% (active) | -92.4% (active) | 61% (inactive) | 55.7% (inactive) | -87.2% (active) | 32.8% (inactive) | 71.4% (inactive) | 10.9% (inactive) | -90.3% (active) | 50.8% (inactive)
O=C1CCCCN1c1ccc(C2=NCCCN2)cc1 | 101% (inactive) | 87.6% (inactive) | 55% (inactive) | 89.2% (inactive) | 79.3% (inactive) | 79.9% (inactive) | 97.5% (inactive) | 90.3% (inactive) | 87.7% (inactive) | 91.4% (inactive)
COc1ccc(C/C(C)=C(\c2ccc(Cl)cc2)c2ccc(OCCCN(C)C)cc2)cc1 | 27.3% (inactive) | 13.6% (inactive) | 72.4% (inactive) | 86.7% (inactive) | 46.4% (inactive) | 68.7% (inactive) | 78.3% (inactive) | 94.5% (inactive) | 73.1% (inactive) | 80.8% (inactive)
Nc1c(C(=O)Nc2cccc3ncccc23)sc2nc3c(cc12)CN(Cc1ccccc1)CC3 | 74.2% (inactive) | 81.7% (inactive) | 84.2% (inactive) | 82.3% (inactive) | 88% (inactive) | 77% (inactive) | 19.2% (inactive) | 53.5% (inactive) | 88.6% (inactive) | 81.7% (inactive)
COC(=O)Cn1c2c(c3c(OC)cccc31)C(=O)c1ccccc1-2 | 101% (inactive) | 95.8% (inactive) | 90.8% (inactive) | 90.5% (inactive) | 89.9% (inactive) | 87.4% (inactive) | 102% (inactive) | 93.3% (inactive) | 91.8% (inactive) | 97.1% (inactive)
COc1ccc(-c2cc(-c3cn(-c4cccc(Cl)c4)nc3-c3ccc(OC)cc3)on2)cc1 | 91.2% (inactive) | 93.6% (inactive) | 99.2% (inactive) | 92.7% (inactive) | 90.2% (inactive) | 86.5% (inactive) | 98% (inactive) | 94% (inactive) | 102% (inactive) | 105% (inactive)
COC(=O)c1c2c(c(C)[n+]([O-])c1C)C(=O)C(NCc1ccccc1)=CC2=O | 5.71% (active) | 12.7% (inactive) | 125% (inactive) | 7.59% (active) | 1.71% (active) | 8.92% (active) | -84.9% (active) | -16.6% (active) | 8.65% (active) | 61.3% (inactive)
O=S(=O)(NCCNc1nccc(-c2c(-c3ccc(F)c(O)c3)nc3sccn23)n1)c1ccc(Cl)cc1 | 27% (inactive) | 17.5% (inactive) | 50.2% (inactive) | 46.1% (inactive) | 41.6% (inactive) | 17% (inactive) | -18.5% (active) | -1.12% (active) | 29.6% (inactive) | 47.6% (inactive)
N#CSc1c[nH]c2ccc(/C=C/C(=O)/C=C(O)/C=C/c3ccc4[nH]cc(SC#N)c4c3)cc12 | -31% (active) | -10.1% (active) | 51.9% (inactive) | 46.2% (inactive) | 7.38% (active) | 12% (inactive) | 41.2% (inactive) | 26.3% (inactive) | -75.8% (active) | 31.8% (inactive)
CN(C)Cc1cc(C(C)(C)C)cc(Br)c1O | 95.6% (inactive) | 81.8% (inactive) | 91.5% (inactive) | 113% (inactive) | 107% (inactive) | 90.5% (inactive) | 96.1% (inactive) | 101% (inactive) | 103% (inactive) | 112% (inactive)
CC1(C)CC(=O)C2=C(C1)C(c1ccc(Cl)cc1)n1ncc(C#N)c1N2 (stereo not given) | 105% (inactive) | 106% (inactive) | 75.6% (inactive) | 96.5% (inactive) | 97.8% (inactive) | 90.4% (inactive) | 95.4% (inactive) | 89.8% (inactive) | 107% (inactive) | 112% (inactive)
C=C1CC[C@@H]2C(C)(C)[C@H](O)CC[C@@]2(C)[C@@H]1COc1ccc2ccc(=O)oc2c1 | 56.2% (inactive) | 84.1% (inactive) | 98.5% (inactive) | 86.2% (inactive) | 83.1% (inactive) | 25.2% (inactive) | 19.1% (inactive) | 24.5% (inactive) | 36.5% (inactive) | 73.6% (inactive)
O=c1c2ccccc2n(C[C@H]2CO2)c2ccccc12 | -16.8% (active) | 2.83% (active) | -29.4% (active) | 22.3% (inactive) | -6.13% (active) | 19.2% (inactive) | -80.8% (active) | -83.4% (active) | -54.3% (active) | 2.83% (active)
CCN(CC)CCOc1ccc(/C(=C(\C)Cc2ccc(OC)cc2)c2ccc(OC(=O)NCc3ccccc3)cc2)cc1 | 15.1% (inactive) | -34.8% (active) | 59.4% (inactive) | 66.9% (inactive) | 32.4% (inactive) | 46.2% (inactive) | 26.5% (inactive) | 34.3% (inactive) | 37.2% (inactive) | 38% (inactive)
O=S(=O)(Nc1ccc2ccccc2c1)c1ccc(-c2cnc(C3CC3)o2)cc1 | 31.5% (inactive) | 14.8% (inactive) | -1.76% (active) | 35.8% (inactive) | 23.6% (inactive) | 23.4% (inactive) | 28.2% (inactive) | 32.1% (inactive) | 56.9% (inactive) | 64.9% (inactive)
